tim10-1 inh = tim10-1 yeast growth inhibition. S. cerevisiae tim10-1 ts strain growth, BacTiter-Glo, 24 h. inhibition, % at 20 µM. 330,000 tested, 2.2% active;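 active = inhibition of at least 40%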;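 also: mutant grown at 25 °C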
NALP3 yeast inh = NALP3 inhibition in yeast. Yeast reconstituted NLRP3/ASC/caspase-1, beta-gal luminescence, 24 h. inhibition, % at 10 µM. 330,000 tested, 0.39% active;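 active = inhibition of 50% or more; inactive = inhibition below 50%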
PfHsp90 yeast 2 = growth inhibition of yeast expressing Plasmodium Hsp90; inhibition, % at 9.4 µM; 310,000 tested, 0.32% active; S. cerevisiae expressing PfHsp90, BacTiter-Glo ATP, 48 h; yeast lacking PDR1 and PDR3 efflux regulators; AID 504621;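 active = every replicate shows inhibition above about 80%, whatever the replicate mean, limit read from the data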
TIM10 inh = inhibits growth of TIM10 yeast strain. S. cerevisiae TIM10 strain growth, BacTiter-Glo luminescence, 24 h. inhibition, % at 10 µM. 330,000 tested, 1.4% active. AID 463195;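 active = inhibition of 40% or more at the single tested concentration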;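 also: wild-type TIM10 isogenic control strain grown at permissive 25 °C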
tim23-1 inh = inhibits growth of tim23-1 mutant yeast | inhibition, % at 20 µM | AID 463212 | S. cerevisiae tim23-1 growth, BacTiter-Glo luminescence, 24 h | 330,000 tested, 1.3% active;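 active = growth inhibition of the mutant yeast at or above 50%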;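 also: temperature-sensitive mutant grown at 25 °C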
NALP1 inh = NALP1 inhibition. AID 2071. 280,000 tested, 0.61% active. S. cerevisiae NALP1/ASC/caspase-1 growth, X-gal OD620, 72 h. inhibition, % at 10 µM; in the data active = inhibition mostly above about 24%, no sharp cut-off; inactive = mostly below about 32%
TIM10 conf = TIM10 yeast growth inhibition, confirmed. 4,600 tested, 63% active. S. cerevisiae tim10 strain growth, BacTiter-Glo luminescence, 24 h. inhibition, % at 10 µM. shares compounds with TIM10 inh;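 active = inhibition of yeast growth at or above a set limit in either of two replicates at 10 µM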; also: this counterscreen used the strain with wild-type TIM10
Numbers stand for hits; . = inactive; / = not tested or not shown. A selection: hits, their analogues and other compounds. The true share with any hit is near 4.1%.

SMILES	tim10-1 inh	NALP3 yeast inh	PfHsp90 yeast 2	TIM10 inh	tim23-1 inh	NALP1 inh	TIM10 conf
COc1cccc(/C=N/NC(=O)c2cc(-c3ccccn3)nc3ccccc23)c1O	.	.	.	44.6	.	/	.
O=C(Cn1cc([N+](=O)[O-])ccc1=O)NC1CCCCC1	.	.	.	.	.	/	/
COCCN(C(=O)c1sc2ccccc2c1Cl)c1c(N)n(CC(C)C)c(=O)[nH]c1=O	.	.	/	.	.	/	/
c1cncc(CNc2ncnc3ccc(-c4ccc5c(c4)OCCO5)cc23)c1	.	.	.	.	.	/	/
CCCn1cnnc1CNC(=O)C1CCC(=O)N(CCCc2ccccc2)C1 (stereo not given)	.	.	.	.	.	.	/
Cc1ccc(-n2nnnc2SCC(=O)c2c(N)n(C3CC3)c(=O)[nH]c2=O)c(C)c1	.	.	.	.	.	/	/
O=C(Oc1ccccc1C(=S)N1CCOCC1)c1cccc([N+](=O)[O-])c1	.	.	.	.	.	.	/
CC(C)COP(=O)(c1ccc(N(C)C)cc1)C(O)c1ccc(Br)cc1 (stereo not given)	.	.	.	42	.	.	35
Cc1cc(O)c(S(=O)(=O)c2ccccc2)c(C)c1NS(=O)(=O)c1ccccc1	.	.	.	.	.	.	/
CCOC(=O)C1=C(C)N(CCCC(=O)O)C(=O)NC1c1ccccc1OS(=O)(=O)c1ccccc1[N+](=O)[O-] (stereo not given)	.	.	.	97.2	.	/	.
S=C(NCc1ccc(Cl)cc1)Nc1ccccc1	.	.	.	41.6	.	.	.
CCOC(=O)C1=C(C)NC(=S)NC1c1ccc(-c2ccc(Cl)cc2)o1 (stereo not given)	.	.	.	44	.	.	33
C=CCn1c(=N)c(S(=O)(=O)c2ccc(C)c(C)c2)cc2c(=O)n3ccccc3nc21	.	.	.	.	.	.	/
S=c1[nH]nc(-c2cc3ccccc3o2)n1Cc1ccccc1	.	.	.	52.4	.	.	47.8
CCn1c(Cl)c(C=O)s/c1=N\S(=O)(=O)c1ccccc1	.	.	.	42.7	.	.	.
CN1c2ccccc2C(C)(C)[C@]12C=Cc1cc(O)ccc1O2	.	.	.	45.2	.	.	34.9
CCCOc1ccc(C2=NNC(c3cccs3)=Nc3ccc(OC)cc32)cc1	.	.	.	52	.	.	39
CNC(=O)c1cc2c(ccc3ccccc32)o1	.	.	.	61.3	.	.	58.7
CC(OC(=O)C1=COCCO1)C(=O)Nc1ccccc1C#N (stereo not given)	.	.	.	.	.	.	/
CC(C)CNc1nnnc2c1sc1nc(N3CCOCC3)c3c(c12)CC(C)(C)SC3	.	.	.	40	.	.	.
CC(C)OCCCn1c(-c2ccco2)nc2nc3ccccc3nc21	.	.	/	.	.	.	/
CSc1nc(-c2ccccc2)nn1C(=O)c1ccc(C)cc1	.	.	.	42	.	.	42
Cc1ccc(C23CC4CC(CC(C(=O)NC(C)C)(C4)C2)C3)cc1	.	.	.	44.1	.	.	.
CCCNC(=S)N1CCN(c2nc(-c3ccc(C)cc3)cs2)CC1	.	.	.	.	.	.	/
CCCN1C(=O)/C(=C/c2ccc(N3CCCC3)c(C)c2)NC1=S	.	.	.	.	.	.	/
SMILES	tim10-1 inh	NALP3 yeast inh	PfHsp90 yeast 2	TIM10 inh	tim23-1 inh	NALP1 inh	TIM10 conf
CCOc1ccccc1/C=N/n1c(C2CCCCC2)n[nH]c1=S	.	.	.	42.6	.	.	50.0
O=c1c2cc(N3CCOCC3)ccc2[nH]c(=S)n1CCCN1CCN(c2ccccc2F)CC1	.	.	/	46.7	.	.	24.5
COc1c(S(=O)(=O)N2CCN(C(=O)c3ccco3)CC2)ccc(Cl)c1Cl	.	.	.	.	.	.	/
COc1cccc(-n2c(-c3ccccc3)c[nH]c2=S)c1	.	.	.	.	.	.	/
Cc1onc(-c2ccccc2)c1C(=O)NC(C)CCc1ccccc1 (stereo not given)	.	.	.	.	.	.	/
NC(=O)CC(NC(=O)Cc1ccc(Cl)cc1)c1ccc(NC2CCCCCCC2)c([N+](=O)[O-])c1 (stereo not given)	.	.	.	.	.	.	/
COc1ccc(C(=O)Nc2ccc3c(c2)nc2n3CCSC2)cc1	.	.	/	51	.	.	42
CCCCC[C@@H](/C=C/C1C(=O)C=C[C@H]1C/C=C\CCCC(=O)OC)OC(C)=O (stereo not given in full)	/	/	.	/	/	/	/
COc1ccc([C@H]2CC(=O)C=C(/C=C/Cc3ccccc3)C2)cc1	.	.	.	47	.	/	47
O=C(NC(=S)N1CCc2ccccc21)c1ccccc1Br	.	.	.	40.6	.	.	31.4
COc1cccc(NC(=O)Nc2cccn(Cc3ccccc3)c2=O)c1	.	.	.	43.8	.	.	28.0
O=C(CN1CCN(S(=O)(=O)c2ccccc2)CC1)Nc1cccc(C(F)(F)F)c1	.	.	.	40.8	.	.	.
COc1cccc(NC(=O)CCC2CCN(Cc3nccs3)CC2)c1	.	.	.	.	.	.	/
COc1ccc(NC(=O)CNc2cc(C)ccc2C)cc1S(=O)(=O)N1CCOCC1	.	.	.	.	.	/	/
COc1cc2cc(C(=O)N3CCN(Cc4ccc5c(c4)OCO5)CC3)[nH]c2cc1OC	.	.	.	.	.	.	/
CCOC(=O)C1=C(N)N2C(=O)C(C)SC2=C(C(=O)OCC)C1c1ccccc1 (stereo not given)	.	.	.	.	.	.	/
Cc1cccc2c1[nH]c1nc(N/N=C\c3ccco3)nnc12	.	.	/	.	.	.	/
CC(C)N(CC(N)=O)c1ccc(S(=O)(=O)N2CCCC2)cn1	.	.	.	.	.	/	/
CC(C)Cn1nc(NC(=O)C2CCCO2)c2cc3ccccc3nc21 (stereo not given)	.	.	.	.	.	.	/
COc1ccc(-c2nn3c(-c4ccco4)nnc3s2)cc1OC	.	.	.	45.3	.	.	.
O=C(Cn1cc(/C=C\[N+](=O)[O-])c2ccccc21)Nc1ccccc1	.	.	.	42.7	.	/	55.2
O=C1c2ccccc2-c2nnc(-c3ccc(O)cc3)cc21	.	.	.	50	.	.	31
COc1c2c(nc3occc13)C(CC=C(C)C)(OC)C(OC(C)=O)CC2 (stereo not given)	.	.	.	45.6	.	.	.
Cc1ccc(CN2CCN(Cc3cnc(C)s3)CC2CCO)o1 (stereo not given)	.	.	.	.	.	.	/
Cc1ccccc1N1CCN(C(=O)c2ccc(Oc3ccc(C(F)(F)F)cn3)cc2)CC1	.	.	.	47.2	.	.	42.8
CCCC(=O)Nc1cccc(-c2nc3ccccc3o2)c1	.	.	.	47.4	.	.	.
CCC(CC)c1nnc(NC(=O)COc2ccc3c(c2)OCO3)s1	.	.	.	.	.	.	/
C=CCNC(=O)C12CCC(C)(C(=O)[C@H]1Br)C2(C)C (stereo not given in full)	.	.	.	42	.	.	.
CSc1ccc(/C=N/NC(=O)CN2CCN(Cc3ccc(Cl)cc3)CC2)cc1	.	.	.	41.1	.	.	.

Screening data deposited in PubChem by several laboratories.
